This excerpt belongs to a sample that is enriched for hits.
Pf Dd2 growth: blocks in vitro growth of P. falciparum Dd2; P. falciparum Dd2 growth, SYBR Green, 72 h; AID 1347417; Potency, µM (doses to about 28.9 µM), usual class: inhibitors; 120,000 tested, 4.3% active; active means well fitted inhibition curve with a large enough effect; further: nearly all actives have a fitted effect of over 65% in size
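Readout: SYBR Green fluorescence, 485 nm excitation, 535 nm emission, after ~16 h lysis at 37C. Before that, Dd2-infected red cells (2.5% hematocrit) grew 72 h with compound, 29 uM top final concentration.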
Of the large screens only hits and unclear results are named; the others gave an inactive call.

Cc1cc(C(=O)N2CC[C@H](NS(=O)(=O)c3cccs3)C[C@H]2C(=O)N[C@H](CC(C)C)C(N)=O)n(C)n1	none
O=C(NC[C@H]1OC[C@@H](NC2CCC2)[C@@H]1O)C1CCCC1	none
O=C(c1ccc(F)c(F)c1)N1CCC(n2cc(-c3nc(-c4ccccc4)no3)nn2)CC1	none
COc1cccc(-c2nnnn2[C@H]2CO[C@H]3[C@@H]2OC[C@@H]3NC(=O)c2ccccc2)c1	none
CCCNC(=O)NC[C@@H]1C=C(C)[C@H](Cc2nc3ccccc3[nH]2)C[C@H]1C(C)C	none
COc1ccc(Cl)cc1NC(=O)CCC1CCCN(C(=O)CCc2scnc2C)C1 (stereo unspecified)	none
O=C(CSc1nc2c([nH]c3ccccc32)c(=O)n1-c1ccc(F)cc1)N1CCCCC1	none
COc1ccc(-c2cc(N3CCC(NC(=O)c4ccc(C)cc4)C3)n[nH]2)cc1 (stereo unspecified)	Pf Dd2 growth 11.2µM
O=C(C1CCOCC1)N1CCc2c(n(Cc3ccccc3)n(-c3ccccc3)c2=O)C1	none
OC1(c2csc(CN3CCOCC3)n2)CCN(Cc2ccc(C(F)(F)F)cc2)CC1	none
COC(=O)c1ccc2nc(CO[C@H]3CN(Cc4cnn(C)c4)C[C@H]3F)[nH]c2c1	none
CCOC(=O)c1cc(-c2ccccc2)n(CCC(=O)Nc2cc(OCC)ccc2OCC)c1C	none
O=C(OCc1ccccc1)N1CCOCC12CCN(Cc1ccc3[nH]ccc3c1)CC2	Pf Dd2 growth 7.1µM
COc1cc(NC(=O)CCCN2C(=O)CCn3nc(-c4cn(C)c5ccccc45)cc32)cc(OC)c1	Pf Dd2 growth 7.94µM
COCCN1CCC(N2CCN(C(=O)c3ccccc3Br)CC2)C1=O (stereo unspecified)	none
COc1ccc(NC(=O)Cn2cc(S(=O)(=O)N3CCC(C)CC3)c3ccccc3c2=O)cc1Cl	none
COc1ccc(CN2CCc3nc(C(=O)NCc4cccc(F)c4)oc3CC2)cc1	none
COC[C@H]1C[C@@H](NC(=O)c2cncnc2)[C@H](O)[C@@H]1O	none
Cc1ccc(C2Cn3nnc(-c4noc(-c5ccccc5F)n4)c3CO2)cc1 (stereo unspecified)	none
Cc1cc(C(=O)N2CCC(N3C(=O)C(OCC4CC4)C34CCOCC4)CC2)n(C)n1 (stereo unspecified)	none
COc1ccc2nc(N(Cc3cccnc3)C(C)=O)sc2c1	none
COc1ccc(Cl)cc1NC(=O)N1CCC2(CC1)Oc1ccccc1C(=O)N2Cc1ccc(F)cc1	Pf Dd2 growth 12.6µM
COc1ccc(NC(=O)Nc2ccc(C)n(CC(=O)NCC(C)C)c2=O)cc1	none
O=C(NCc1ccncc1)c1cc(C2CC2)nc2c1c(C1CCCN1)nn2-c1ccccc1 (stereo unspecified)	Pf Dd2 growth 8.91µM
COc1ccc(-c2nc3c(c(=O)[nH]2)CCN(C(=O)Nc2cc(F)cc(F)c2)C3)cc1	none
O=C(c1ccccc1)N1CCN2C(=O)N(Cc3ccccc3)C(=O)[C@H]2C1	none
CC(C)CCN1CCC2(CC1)CN[S+](=O)([O-])c1ccccc1N2	none
Cc1ccc(-c2cccc(CN3C4CCC3CN(C(=O)c3ccncc3)C4)c2)c(C)c1	none
Cn1cccc1CN1CCC(C2CCN(S(C)(=O)=O)CC2)C1 (stereo unspecified)	none
O=C(C1CCN(c2cnn(Cc3ccccc3)c(=O)c2)C1)N1CCCC1 (stereo unspecified)	none
C=CCOC(=O)C1=C(C)N(Cc2ccc(Br)cc2)C(=O)CC1c1ccccc1Cl (stereo unspecified)	none
Cc1nn2c(=O)cc(COC(=O)c3ccc(C(C)(C)C)cc3)nc2s1	none
Cc1ccsc1C(=O)Nc1ccc2c(N3CCCCC3)ncnc2c1	Pf Dd2 growth 11µM
COCCN1C(=O)c2ccccc2C(C(=O)NCc2ccc(Cl)cc2)C12CCCCC2 (stereo unspecified)	none
COC(=O)CNC(c1ccccc1)c1cc(Br)ccc1NC(=O)c1ccc(Cl)cc1 (stereo unspecified)	none
O=C1NC2(CCN(C(=O)C3CCCC3)CC2)COc2ccccc21	none
Cc1noc(C)c1S(=O)(=O)N1CCC(N(CCC(C)C)C2CCOCC2)CC1	Pf Dd2 growth 13µM
C=CCn1cc2c3c(cccc31)[C@H](CC(C)C)N[C@H](C(=O)NCc1ccccn1)C2	Pf Dd2 growth 11µM
C[C@@H](NS(=O)(=O)c1ccc(Cl)cc1)c1onc(-c2cccnc2)c1C(=O)O	none
Cc1cccc(C(=O)N2CCC3(CCC(=O)N(C(C)C(=O)O)C3)CC2)c1 (stereo unspecified)	none
CS(=O)(=O)N1CCC(NC(=O)CCc2cc3n(n2)CCCNC3)CC1	none
c1coc(-c2nc(CNC3CCC4(CCNCC4)CC3)no2)c1	Pf Dd2 growth 11µM
O=C1c2c(nc(COc3ccc(F)cc3)n2Cc2ccccc2)NCCN1CCOc1ccccc1	Pf Dd2 growth 5.6µM
COc1ccc(OC)c(NC(=O)c2nnn3c2COC(c2ccc(Cl)cc2)C3)c1 (stereo unspecified)	none
CCCCNC(=O)CSC1=Nc2ccccc2C2=NC(CCC(=O)NCc3ccccc3OC)C(=O)N12 (stereo unspecified)	none
COCc1nc(C2CCN(C(=O)C3CCCC3)C2)no1 (stereo unspecified)	none
COc1cccc(C(=O)N2CCC(N3C[C@H](O)C[C@H]3C(=O)N3CCc4ccccc4C3)CC2)c1	Pf Dd2 growth 1.4µM
COc1ccc(Cn2c(C(=O)O)c(CNCCc3cc(OC)ccc3OC)c3ccc(C)cc32)cc1	Pf Dd2 growth 8.91µM
O=C(NC[C@H]1O[C@@H](CO)[C@@H](O)[C@H]1N1CCN(c2ccc(F)cc2)CC1)c1ccco1	none
Cc1ccc(C(=O)NC(C)c2nc(-c3ccccn3)no2)cc1N1CCNC1=O (stereo unspecified)	none
O=C1NCCCCCCN(S(=O)(=O)c2ccccc2)[C@H]2CCCC[C@@H]12	none
CCOc1ccc(-c2cccc(NS(=O)(=O)c3ccc(F)cc3F)c2)nn1	none
CC(=O)N[C@@H]1CN(C(=O)c2[nH]c3c(C)ccc(C)c3c2C)C[C@H]1C(C)C	none
CN1C(=O)CS(=O)(=O)C12CCN(C(=O)COc1ccc(F)cc1)CC2	none
CCN1c2cc(C(=O)Nc3ccc(C)c(C)c3)ccc2C(=O)N2CCCCC21 (stereo unspecified)	none
COc1ccc(CC(=O)N2CCC3(CC2)CN(C(=O)c2ccc(Cl)cc2)CCO3)cc1	none
COc1cccc(NC(=O)[C@@H]2C[C@@H](c3ccc(F)cc3)N([S+](=O)([O-])c3cccnc3)C2)c1	none
Cc1ccncc1-c1c(C)nn2c1N(Cc1cccc(O)c1)CCC2	none
Cc1nn(-c2ccccn2)c(C)c1[C@@H]1C=C[C@@H](NC(=O)CC(C)(C)CC(=O)O)C1	none
CCOc1cccc(CNC(=O)C2CCN(C(=O)c3ncn4c3COC(c3ccccc3)C4)CC2)c1 (stereo unspecified)	none
CCOCCOC1CCN(C(=O)c2ccc(OC)nc2)CC1	none
NC(Cc1ccccc1)C(=O)N1CCC2(CC1)CN(C(=O)c1ccc(Cl)cc1)CCO2 (stereo unspecified)	Pf Dd2 growth 0.63µM
O=C1CCC(=O)N1CC(=O)N1CCCCCC1c1nnc(-c2ccccc2)o1 (stereo unspecified)	none
O=C(NC1CC1)[C@H]1CN2CCC1C[C@@H]2Cn1cc(CCO)nn1 (stereo partly specified)	none
CC1(C(=O)NCc2ccncc2)CCc2cnc(NCc3ccccc3)nc21 (stereo unspecified)	none
CCN1CCN(c2cc(C)c3cc(NC(=O)c4ccc(OC)c(OC)c4)ccc3n2)CC1	Pf Dd2 growth 2.82µM
CC(C)N1C(=O)CO[C@H](c2ccc(NC(=O)c3ccc(C#N)cc3)cc2)[C@H]1CO	none
Cc1ccc(OCc2nc(C3CCCCN3)no2)cc1 (stereo unspecified)	none
COc1ccc(C(=O)N2[C@@H]3CC[C@H]2CC(NC(=O)c2ccc(F)cc2)C3)c(OC)n1 (stereo partly specified)	none
CC1CCN(S(=O)(=O)c2ccc3c(c2)oc(=O)n3CC(=O)NC(C)c2ccccc2)CC1 (stereo unspecified)	Pf Dd2 growth 11µM
Cc1ccc(Nc2c(-c3ccc(C)s3)nc3ncccn23)cc1	none
CCc1ccc(NC(=O)CSC2=Nc3ccccc3C3=NC(CC(=O)NC4CCCCC4)C(=O)N23)cc1 (stereo unspecified)	none
CNC(=O)[C@@H](c1ccc(OC)cc1)N1CCC[C@H]1C(=O)NCC1CCCCC1	none
O=C(COc1ccc(F)cc1F)N1C[C@H]2CC=CC[C@H]2C1	none

Screening data as filed in PubChem.
